# Measurements as given in the supplement of paper PMC13380429.
# Tests used:
# [1] = system: Vero E6 infected with SARS-CoV-2; assay: morphology score (similarity to uninfected cells); higher = more like uninfected cells; settings: 24 h
# [2] = system: Vero E6 infected with SARS-CoV-2; assay: SARS-CoV-2 infection rate relative to infected DMSO; higher = more infection, active = 60 or less; settings: 24 h
SMILES,morphology score [1],SARS-CoV-2 infection rate [2]
CCS(=O)(=O)c1cccc(-c2cc(C(=O)NC3CCN(C)CC3)c(C)c3[nH]c4ncc(C)cc4c23)c1 (0.833333 µM),0.14,105% (inactive)
CSc1ccc(C(=O)/C=C/c2cc(C)c(OC(C)(C)C(=O)O)c(C)c2)cc1 [elafibranor] (10 µM),0.00446,110% (inactive)
N#CCC(=O)NN [cyacetacide] (10 µM),0.167,102% (inactive)
C[C@]12CC[C@H](O)C[C@H]1CC[C@@H]1[C@@H]2CC[C@]2(C)[C@@](O)(c3ccoc3)CC[C@]12O [rostafuroxine] (10 µM),-0.206,118% (inactive)
CCOc1cc(C=O)ccc1O [ethyl-vanillin] (10 µM),0.19,100% (inactive)
N=C(N)c1ccc(-c2ccc(-c3ccc(C(=N)N)cc3)o2)cc1 [furamidine] (10 µM),-0.436,98% (inactive)
c1cnc(NCc2ccc(CNc3ncccn3)cc2)nc1 (10 µM),0.18,112% (inactive)
Cn1c(=O)c2c(ncn2CCO)n(C)c1=O [etofylline] (10 µM),0.0956,104% (inactive)
COc1ccc(-c2ccc3cc(C(=O)O)ccc3c2)cc1C12CC3CC(CC(C3)C1)C2 [adapalene] (10 µM),-0.091,104% (inactive)
Cn1c(=O)c2c(ncn2CC(=O)O)n(C)c1=O [acefylline] (10 µM),0.124,100% (inactive)
O=C1OC(c2ccc(O)cc2)(c2ccc(O)cc2)c2ccccc21 [phenolphthalein] (10 µM),0.0414,110% (inactive)
CCCCCCOC(=O)CCC(=O)CN [hexaminolevulinate] (10 µM),0.0924,102% (inactive)
COc1ccc(CC2NCCc3cc(OC)c(OC)cc32)cc1OC (configuration not stated) [tetrahydropapaverine] (10 µM),-0.026,108% (inactive)
CCO[C@@H](Cc1ccc(OCCc2ccc(OS(C)(=O)=O)cc2)cc1)C(=O)O [tesaglitazar] (10 µM),0.194,110% (inactive)
COc1ccccc1OCC(O)COC(N)=O (configuration not stated) [methocarbamol] (10 µM),0.0924,100% (inactive)
Clc1ccc(COC(Cn2ccnc2)c2ccc(Cl)cc2Cl)c(Cl)c1 (configuration not stated) [miconazole] (10 µM),-0.274,118% (inactive)
